# From ChEMBL document CHEMBL4513216, “Probing the Open Global Health Chemical Diversity Library for Multistage-Active Starting Points for Next-Generation Antimalarials” (ACS Infect Dis, 2020)
# Among all 69,000 compounds or so, about 8,600 (12%) showed an effect of 50% or more. For the sample, strong results were picked, then their nearest neighbours and some compounds at random.
# System: Plasmodium berghei
# Experiment: Screen against P. berghei liver stage (PbLuc), transformed with Luciferase, at 10uM
# Format: functional, HepG2
# Conditions: tested at 10 uM
row,Compound,INHIBITION [%]
1,CC(=O)Nc1nc(CN2CCCCC2Cn2cncn2)cs1 (centres undefined),0.411
2,Cc1ccc(NC2CCN(C(=O)COCC3CC3)CC2)nn1,56.6
3,CN1C(=O)C[C@@H]2[C@@H]1CCN2S(=O)(=O)Cc1ccccc1,26.8
4,COc1cc(CNCc2ccc(NC(=O)NC(C)C)cc2)cc(OC)c1,60
5,COCCC(=O)Nc1cc(CC(C)(C)C)n[nH]1,-28.6
6,Cc1ncc(CN2CCC(n3cc(-c4ccc(F)cc4)nn3)CC2)cn1,53.8
7,CNC(=O)[C@@]12CCC3(CCN(C(=O)COC)CC3)[C@@H]1CN(S(C)(=O)=O)C2,-16.2
8,CCc1nc(CN2CCCCC2C(N)=O)cs1 (centres undefined),-2.43
9,COCC1CC2(CCN(C(N)=O)CC2)CN1Cc1csc(C)n1 (centres undefined),41
10,c1cc2c(cc1CN1C[C@@H]3COC[C@@H](N4CCCC4)[C@@H]3C1)OCO2,39.4
11,Cn1ccnc1CC1CCCN(C(=O)Cc2ccccc2)C1 (centres undefined),21.9
12,CC(=O)N1CCCC2(CCN(c3nncs3)C2)C1 (centres undefined),7.7
13,Cn1cc(-c2nc(CN3CCOC(Cn4cncn4)C3)cs2)cn1 (centres undefined),26.5
14,CCN1CC[C@@]2(C(=O)N3CCOCC3)CCN(C(=O)CC(C)C)CC[C@@H]12,11.2
15,CN(C)c1cc(CNC(=O)Nc2nncs2)ccn1,-2.19
16,O=C(C1CCCC1)N1CCO[C@H]2[C@H](OCC3CCOCC3)CC[C@@H]21,-26.5
17,Cc1ccccc1OCCN(C)C(=O)NC(C)c1nncn1C (centres undefined),35.9
18,CC(C)CCOCCNC(=O)Nc1ccc(F)c(C(N)=O)c1,-25.9
19,CN(C)C[C@H]1CC[C@@H](Cc2ccc3c(cnn3C)c2)O1,32.4
20,CCn1ccc(C(=O)N2CCOC(c3nc(-c4cccs4)no3)C2)n1 (centres undefined),42.6
21,Cc1cc(CN2C[C@@H](C)[C@@]3(CCN(CC(=O)N(C)C)C3=O)C2)oc1C,51.2
22,CCc1oc(C(=O)N2CC[C@@H]3CC[C@H](C2)N3)cc1CN(CC)CC,29.4
23,COc1ccccc1CN(CCCn1ccnc1)CC1CCOC1 (centres undefined),43.4

row,Compound,INHIBITION [%]
1,Fc1ccc(CN2CCCC2c2cncc(-n3ccnc3)n2)cc1 (centres undefined),22.7
2,CCN1CCN(C(=O)c2ccc3c(c2)OCC(=O)N3)[C@H]2CS(=O)(=O)C[C@H]21,58.2
3,Cc1nc(C)n(CC2CCCN2CC(=O)NCCc2ccccc2)n1 (centres undefined),9.54
4,CC(=O)N1CC[C@@H]2O[C@@H](COCC(=O)N3CCCC3)CC[C@@H]21,52
5,CCOCC1CN(Cc2ccoc2)Cc2nn(C)cc21 (centres undefined),16.8
6,Cc1ccc(-c2nn(-c3cccc(F)c3)cc2CN(CCO)CCO)o1,27.4
7,CCn1cc(CN2CCCN(C(=O)CCn3cc(C)cn3)CC2)cn1,52.5
8,O=C(NCc1cc(C2CC2)n(C2CCCC2)n1)C1CC1,44.4
9,CN(C)[C@@H]1CCN(C(=O)c2ccccn2)[C@H]1Cc1cnn(C)c1,20.6
10,CC(C)(C)OC(=O)N[C@@H]1C[C@@H](O)CN(C(=O)c2ccc(F)cc2)C[C@H]1O,6.26
11,O=C(O)c1cc2c(nc1O)CC(c1cccs1)CC2=O (centres undefined),-6.32
12,Cn1c(CN2CCN(c3cccnc3)CC2)cc2ccccc21,27.4
13,Cc1cccc(=O)n1CCC(=O)N1CC[C@](C)(O)[C@H](C)C1,51.3
14,CCOCC(=O)N1CCOCC2(CCN(c3ncccn3)C2)C1 (centres undefined),14.5
15,COCCc1nc(-c2cnn3c(C)cc(C)nc23)no1,34.6
16,COc1ccc(-c2cc(CNc3ncnc4c3CCNCC4)no2)cc1,94.1
17,Cc1ccc(C(=O)N2C[C@H]3CC[C@@H](C2)N(Cc2ccccc2)C3)cn1,-13
18,Cc1cccc(Nc2cc(C)nc(C3CCCCN3CC(N)=O)n2)n1 (centres undefined),18.9
19,Cc1ccc2nc(-c3nc4c([nH]3)CC(C)(C)CNC4=O)cn2c1,16.9
20,CC(C)Nc1ncnc2c1CCN(Cc1nccn1C)CC2,24.9
21,CS(=O)(=O)NC[C@]12COC[C@H]1CN(C(=O)C1CC(F)(F)C1)C2,57.5
22,CN(CC(=O)NC1CCOCC1)C1CCCN(c2cccnn2)C1 (centres undefined),26.5
23,CN1CCO[C@@H]2CN(S(=O)(=O)c3ccc(F)cc3)CC[C@@H]2C1,16.9

row,Compound,INHIBITION [%]
1,Cc1ncc(CNCCO)c2cc(C(=O)c3ccc(Br)cc3)oc12,59.2
2,CNc1nc(CNC(=O)Nc2cc(Cl)ccc2F)cs1,-41.85
3,Cc1noc(-c2cccnc2N(C)Cc2ccc([S+](C)[O-])cc2)n1 (centres undefined),79.9
4,NCC(=O)N1CCCC(O)(CN2CCN(c3ccccc3)CC2)CC1 (centres undefined),2.55
5,Cc1ccc(NC2CCN(C(=O)c3ccc(F)cc3Cl)CC2)nn1,56.4
6,Oc1nc(N2CCCC2)nc2c1CCN(Cc1ccsc1)CC2,61.7
7,Cc1n[nH]c(C)c1-c1nccnc1CC1CCN(S(C)(=O)=O)C1 (centres undefined),-3.31
8,CSCCC(=O)N1CCC(CCC(=O)NCC2CCCO2)CC1 (centres undefined),8.51
9,CCc1nnc2n1CCN(C(=O)CN(CC)CC)C2,49.8
10,c1csc(CNc2ccccc2Cn2cncn2)c1,-56.8
11,COCc1nnc2n1CCN(Cc1ccoc1)C2,33
12,CCN1C(=O)CCC12CCCN(Cc1ccc(F)cc1)CC2 (centres undefined),-24.5
13,CN(C)CCN(Cc1ccc(C(F)(F)F)cc1)C(=O)c1cc[nH]n1,63.3
14,CN1CCCN(C(=O)c2nc3sccn3c2-c2ncc[nH]2)CC1,-16
15,Cc1nc(C)n(C2CCCN(C(=O)CCc3cscn3)C2)n1 (centres undefined),37.9
16,CS(=O)(=O)N1CCCC(Cc2cnc(Br)cn2)C1 (centres undefined),26.7
17,CN(CC(=O)Nc1cccnc1)CC1CCCN1c1cccnn1 (centres undefined),53.4
18,c1cnc(-c2nn3c(CN4CCCCC4)nnc3s2)cn1,6.83
19,Cc1cc(CN2C[C@H](N3CCOCC3)[C@@H]3OCCC[C@@H]32)oc1C,26.4
20,Cn1nc(C2CCNC2)c2c(C(=O)NC3CC3)cc(C3CC3)nc21 (centres undefined),45.8
21,O=C(C1CCOCC1)N1CCC2(CCN(Cc3nccs3)CC2)CC1,18.3
22,CCCOC(=O)N1CCC(c2nnc(Cn3cccn3)n2C2CC2)CC1,-35.9
23,Cn1cnc2c1C(C(=O)N1CCCC1)N(CC1CC1)CC2 (centres undefined),0.804
